# Measured values: PubChem BioAssay (NCATS)
# Inconclusive results are not listed. A call without a number means that no potency is given here. Calls of active or inactive are those of the source. Unless noted, the call rests on the fitted dose curve; in most records, active means well fitted curve in the direction sought with a large enough effect; inconclusive means small, poorly fitted or top-dose-only effect, or another doubt; inactive means no such curve, though single readings can be large; an effect the other way counts as inactive or inconclusive.
# Key:
# [1] = target: Alpha-galactosidase (Coffea arabica) (UniProt Q42656); experiment: Counterscreen for Glucocerebrosidase Inhibitors: qHTS Assay for Coffee Bean alpha-Galactosidase at pH 4.5 (AID 957); further: series mostly up to about 77 µM
# Alpha-galactosidase (Coffea arabica), sequence (Q42656 whole entry, looked up): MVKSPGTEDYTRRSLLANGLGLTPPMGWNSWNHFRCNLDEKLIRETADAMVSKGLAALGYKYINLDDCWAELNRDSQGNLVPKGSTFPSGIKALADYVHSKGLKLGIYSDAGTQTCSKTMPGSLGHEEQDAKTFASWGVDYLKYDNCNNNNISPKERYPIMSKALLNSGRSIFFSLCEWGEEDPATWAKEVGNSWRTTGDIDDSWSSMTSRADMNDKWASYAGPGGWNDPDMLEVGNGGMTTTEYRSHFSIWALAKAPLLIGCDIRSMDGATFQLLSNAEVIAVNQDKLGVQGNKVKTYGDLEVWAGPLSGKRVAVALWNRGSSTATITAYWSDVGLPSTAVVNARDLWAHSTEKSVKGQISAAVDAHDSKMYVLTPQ
# Method in brief: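 Green coffee bean enzyme (2 nM final) was incubated with compounds (0.7 nM to 77 uM) and 4-methylumbelliferyl alpha-D-galactopyranoside (80 uM final) in 50 mM citric acid, 0.005% Tween-20, pH 4.5, 20 min at room temperature; AC50 from Hill fits.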
# [2] = target: Alpha-galactosidase (Coffea arabica) (UniProt Q42656); experiment: Counterscreen for Glucocerebrosidase Inhibitors: qHTS Assay for Coffee Bean alpha-Galactosidase at pH 5.9 (AID 998)
# Method in brief: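 Compounds were titrated from 0.7 nM to 77 uM against green coffee bean alpha-galactosidase (2 nM) using 80 uM fluorogenic 4-methylumbelliferyl substrate. After 20 min at room temperature, reactions were stopped at pH 10 and read by fluorescence.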
# [3] = Validation screen for inhibitors of Lassa infection (AID 463096; calls by dose curve)
# [4] = Inducers of the Endoplasmic Reticulum Stress Response (ERSR) in human glioma: Validation (AID 504836)
# Method in brief: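 ERSR induction read as luciferase luminescence (Bright-Glo, 10 min at room temperature) in stably transfected human U87-MG glioma cells exposed to compounds for 16 h, using GRP78 as sensor.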
# [5] = qHTS for Inhibitors of the Functional Ribonucleoprotein Complex (vRNP) of Lassa (LASV) Arenavirus: LASV Primary Screen - GLuc reporter signal (AID 1347082; calls by dose curve; tested in HEK293 reporter line; further: series mostly up to about 57 µM; nearly all actives have a fitted effect of over 60% in size)
# [6] = qHTS for Inhibitors of the Functional Ribonucleoprotein Complex (vRNP) of Lassa (LASV) Arenavirus: Viability assay - alamar blue signal for LASV Primary Screen (AID 1347083; calls by dose curve; tested in HEK293 reporter line; further: series mostly up to about 57 µM; nearly all actives have a fitted effect of over 80% in size)
# [7] = qHTS for Inhibitors of the Functional Ribonucleoprotein Complex (vRNP) of Lymphocytic Choriomeningitis Arenaviruses (LCMV): Viability assay - alamar blue signal for LCMV Primary Screen (AID 1347085; calls by dose curve; tested in HEK293 reporter line; further: series mostly up to about 57 µM; nearly all actives have a fitted effect of over 80% in size)
# [8] = target: Nucleoprotein (Lymphocytic choriomeningitis virus (strain Armstrong)) (UniProt P09992); experiment: qHTS for Inhibitors of the Functional Ribonucleoprotein Complex (vRNP) of Lymphocytic Choriomeningitis Arenaviruses (LCMV): LCMV Primary Screen - GLuc reporter signal (AID 1347086; calls by dose curve; further: series mostly up to about 57 µM; nearly all actives have a fitted effect of over 70% in size)
# Nucleoprotein (Lymphocytic choriomeningitis virus (strain Armstrong)), sequence (P09992 whole entry, looked up): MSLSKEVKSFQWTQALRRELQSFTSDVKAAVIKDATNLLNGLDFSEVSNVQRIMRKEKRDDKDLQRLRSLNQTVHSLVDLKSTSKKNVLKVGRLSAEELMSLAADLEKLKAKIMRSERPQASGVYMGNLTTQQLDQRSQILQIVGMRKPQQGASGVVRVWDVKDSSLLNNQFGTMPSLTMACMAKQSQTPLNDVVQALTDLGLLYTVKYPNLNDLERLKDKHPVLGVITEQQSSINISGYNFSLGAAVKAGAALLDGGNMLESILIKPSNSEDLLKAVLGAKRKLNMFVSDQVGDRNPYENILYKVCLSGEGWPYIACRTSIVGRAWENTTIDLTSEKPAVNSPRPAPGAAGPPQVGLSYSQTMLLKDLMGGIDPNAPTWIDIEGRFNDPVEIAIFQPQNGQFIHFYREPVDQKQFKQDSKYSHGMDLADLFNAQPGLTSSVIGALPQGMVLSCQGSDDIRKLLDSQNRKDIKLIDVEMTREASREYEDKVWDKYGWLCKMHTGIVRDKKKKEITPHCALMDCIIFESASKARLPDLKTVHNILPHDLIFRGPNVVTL
# [9] = target: M-phase phosphoprotein 8 (Homo sapiens) (UniProt Q99549); experiment: qHTS Validation Assay for Inhibitors for MPP8 Chromodomain Interactions with Methylated Histone Tails (AID 488949);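 further: AlphaScreen signal from MPP8 chromodomain bound to biotinylated H3K9me3 peptide; top concentration of the series differs between compounds; nearly all actives have a fitted effect of over 55% in size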
# M-phase phosphoprotein 8 (Homo sapiens), sequence (Q99549 whole entry, looked up): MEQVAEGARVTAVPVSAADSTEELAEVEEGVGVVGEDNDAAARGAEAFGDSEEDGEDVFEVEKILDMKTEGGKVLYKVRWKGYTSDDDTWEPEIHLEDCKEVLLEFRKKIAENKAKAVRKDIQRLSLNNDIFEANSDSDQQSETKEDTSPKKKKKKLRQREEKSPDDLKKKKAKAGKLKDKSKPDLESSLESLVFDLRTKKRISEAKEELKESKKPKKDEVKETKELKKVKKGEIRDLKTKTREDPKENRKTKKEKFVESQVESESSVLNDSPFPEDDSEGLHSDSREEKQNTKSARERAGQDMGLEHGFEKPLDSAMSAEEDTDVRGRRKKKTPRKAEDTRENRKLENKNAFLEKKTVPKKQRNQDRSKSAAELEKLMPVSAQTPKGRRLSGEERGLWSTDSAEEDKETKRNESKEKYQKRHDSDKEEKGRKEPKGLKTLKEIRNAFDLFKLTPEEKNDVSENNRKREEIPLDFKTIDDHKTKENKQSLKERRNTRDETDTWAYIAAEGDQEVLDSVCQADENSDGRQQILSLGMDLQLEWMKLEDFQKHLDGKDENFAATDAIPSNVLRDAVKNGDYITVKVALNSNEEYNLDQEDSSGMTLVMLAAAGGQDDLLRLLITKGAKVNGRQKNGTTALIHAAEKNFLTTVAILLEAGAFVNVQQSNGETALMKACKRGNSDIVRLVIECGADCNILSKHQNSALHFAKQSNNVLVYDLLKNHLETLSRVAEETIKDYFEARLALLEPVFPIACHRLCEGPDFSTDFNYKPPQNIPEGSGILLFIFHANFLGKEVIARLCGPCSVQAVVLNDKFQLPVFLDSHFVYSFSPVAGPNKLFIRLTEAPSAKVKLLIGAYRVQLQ
# Method in brief: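 MPP8 (50 nM) was preincubated with biotinylated H3(1-18)K9me3 peptide (50 nM) in PBS pH 7.4, 0.01% Tween-20 for 30 min at room temperature, then with compounds for 30 min; binding was detected by AlphaScreen.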
# [10] = target: Arylsulfatase A (Homo sapiens) (UniProt P15289); experiment: qHTS screen for enhancers of Arylsulfatase A (ASA1): LOPAC Validation Assay (AID 720538)
# Arylsulfatase A (Homo sapiens), sequence (P15289 whole entry, looked up): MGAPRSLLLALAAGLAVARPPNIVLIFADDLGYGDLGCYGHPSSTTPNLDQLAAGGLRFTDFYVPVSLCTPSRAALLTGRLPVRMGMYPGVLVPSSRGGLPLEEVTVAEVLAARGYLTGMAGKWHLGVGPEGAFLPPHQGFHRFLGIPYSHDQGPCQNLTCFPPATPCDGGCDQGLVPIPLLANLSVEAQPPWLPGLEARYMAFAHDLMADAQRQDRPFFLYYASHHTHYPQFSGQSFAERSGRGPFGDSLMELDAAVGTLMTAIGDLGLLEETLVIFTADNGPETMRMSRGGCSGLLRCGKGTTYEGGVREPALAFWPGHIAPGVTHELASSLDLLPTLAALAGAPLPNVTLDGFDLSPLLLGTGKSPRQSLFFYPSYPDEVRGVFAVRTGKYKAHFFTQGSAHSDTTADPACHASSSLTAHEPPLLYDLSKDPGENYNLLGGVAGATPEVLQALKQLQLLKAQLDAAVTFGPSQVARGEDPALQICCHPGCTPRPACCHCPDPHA
# Method in brief: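 SV40-transformed skin fibroblasts from an MLD patient (ASA-I179S) were treated with compounds for 48h at 37 degree C, then lysed with 0.5mM pNCS final substrate for 14h at room temperature; NaOH stop, fluorescence read (Ex=525 nm; Em=598 nm).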
# [11] = Quantitative high throughput screen for delayed death inhibitors of the malarial parasite plastid, 96 hour incubation (AID 488745); further: potency means the concentration at half of the fitted maximal effect; nearly all actives have a fitted effect of over 70% in size
# Method in brief: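 P. falciparum carrying an integrated firefly luciferase reporter, grown in erythrocytes (2% hematocrit, 0.1% parasitemia final) in RPMI 1640/0.5% Albumax, was exposed to compound for 96 h (two generations) at 37 C, 5% CO2. Luminescence decrease indicated growth inhibition.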
# [12] = Quantitative high throughput screen for delayed death inhibitors of the malarial parasite plastid, 48 hour incubation (AID 488752); further: potency means the concentration at half of the fitted maximal effect; nearly all actives have a fitted effect of over 65% in size
# Method in brief: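 Erythrocytes infected with P. falciparum carrying an integrated firefly luciferase reporter (2% hematocrit, 0.1% parasitemia final) were exposed to compounds in RPMI 1640/0.5% Albumax for 48 h at 37 C, 5% CO2. Growth inhibition was scored as reduced luminescence.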
Structure (SMILES),outcome [1],outcome [2],Potency [3],outcome [4],Potency [5],Potency [6],Potency [7],Potency [8],Potency [9],Potency [10],Potency [11],Potency [12]
C[C@H](O)C(=O)C1=Nc2c(nc(N)[nH]c2=O)NC1,inactive,inactive,inactive,inactive,inactive,inactive,inactive,inactive,–,–,–,–
CCCn1c(=O)c2[nH]c(-c3ccc(S(=O)(=O)O)cc3)nc2n(CCC)c1=O,inactive,inactive,inactive,inactive,inactive,inactive,inactive,inactive,–,–,–,–
CN1CCc2ccccc2Cc2[nH]c3ccccc3c2CC1,inactive,inactive,inactive,inactive,inactive,inactive,inactive,inactive,–,–,–,–
N[C@@H](CS(=O)O)C(=O)O,inactive,inactive,inactive,inactive,inactive,inactive,inactive,inactive,–,–,–,–
CC(C)NC[C@H](O)c1ccc(O)c(O)c1,–,inactive,inactive,inactive,inactive,inactive,inactive,inactive,–,–,–,–
COc1ccc2c(c1)c(CC(=O)O)c(C)n2C(=O)c1ccccc1,–,inactive,inactive,inactive,inactive,inactive,inactive,inactive,–,–,–,–
COCc1nc2c([nH]1)c(=O)n(C)c(=O)n2CC(C)C,inactive,inactive,inactive,inactive,inactive,inactive,inactive,inactive,–,–,–,–
N#C/C(=C\c1c[nH]c2ccccc12)C(=O)c1ccc(O)c(O)c1,inactive,inactive,inactive,inactive,inactive,inactive,inactive,inactive,–,–,–,–
Cc1nc(N=Nc2ccc(S(=O)(=O)O)cc2S(=O)(=O)O)c(COP(=O)(O)O)c(C=O)c1O,inactive,inactive,inactive,inactive,inactive,inactive,inactive,inactive,–,–,–,–
c1ccc2nc(C3=NCCN3)ccc2c1,inactive,inactive,inactive,inactive,inactive,inactive,inactive,inactive,–,–,–,–
N[C@@H](Cc1ccc(O)c(I)c1)C(=O)O,inactive,inactive,inactive,inactive,inactive,inactive,inactive,inactive,–,–,–,–
O=C1CCC(c2ccc(-n3ccnc3)cc2)=NN1,inactive,inactive,inactive,inactive,inactive,inactive,inactive,inactive,–,–,–,–
O=C(O)c1cc2cc(Cc3cccnc3)ccc2o1,–,inactive,inactive,inactive,inactive,inactive,inactive,inactive,–,–,–,–
COc1ccc(C(=O)NCc2cccnc2)cc1C(=O)NCc1cccnc1,inactive,inactive,inactive,inactive,inactive,inactive,inactive,inactive,–,–,–,–
NCCS(=O)O,inactive,inactive,inactive,inactive,inactive,inactive,inactive,inactive,–,–,–,–
N#CC(C#N)=C(N)/C(C#N)=C/c1ccc(O)cc1,inactive,inactive,inactive,inactive,inactive,inactive,inactive,inactive,–,–,–,–
Fc1ccc(C(OCCCc2cnc[nH]2)c2ccc(F)cc2)cc1,–,inactive,inactive,inactive,inactive,inactive,inactive,inactive,–,–,–,–
NC(=O)CNCCC(c1ccccc1)c1ccccc1,inactive,inactive,inactive,inactive,inactive,inactive,inactive,inactive,–,–,–,–
O=c1[nH]c2cc(C(F)(F)F)ccc2n1-c1cc(C(F)(F)F)ccc1O,inactive,inactive,inactive,inactive,inactive,inactive,inactive,inactive,–,–,–,–
O=c1[nH]c2cc(Cl)ccc2c(O)c1-c1ccc(Oc2ccccc2)cc1,inactive,inactive,inactive,inactive,inactive,inactive,inactive,inactive,–,–,–,–
CC(=O)NNC(=O)N1Cc2ccccc2Oc2ccc(Cl)cc21,inactive,inactive,inactive,inactive,inactive,inactive,inactive,inactive,–,–,–,–
Fc1ccc(CN(C2=NCCN2)c2c(Cl)cccc2Cl)cc1,inactive,inactive,inactive,inactive,inactive,inactive,inactive,inactive,–,–,–,–
CN[C@H](CC(=O)O)C(=O)O,inactive,inactive,inactive,inactive,inactive,inactive,inactive,inactive,–,–,–,–
CC1(C)CCC=[N+]1[O-],–,inactive,inactive,inactive,inactive,inactive,inactive,inactive,–,–,–,–
COc1ccccc1N1CCN(CCCNc2c(C)c(=O)n(C)c(=O)n2C)CC1,inactive,inactive,inactive,inactive,inactive,inactive,inactive,inactive,–,–,–,–

Structure (SMILES),outcome [1],outcome [2],Potency [3],outcome [4],Potency [5],Potency [6],Potency [7],Potency [8],Potency [9],Potency [10],Potency [11],Potency [12]
COc1cc2c(CCNC(C)=O)c[nH]c2cc1Cl,inactive,inactive,inactive,inactive,inactive,inactive,inactive,inactive,–,–,–,–
NCCCS(=O)(=O)O,inactive,inactive,inactive,inactive,inactive,inactive,inactive,inactive,–,–,–,–
CCCn1c(=O)c2c(ncn2C)n(CCC)c1=O,inactive,inactive,inactive,inactive,inactive,inactive,inactive,inactive,–,–,–,–
O=C(c1cc(O)c(O)c([N+](=O)[O-])c1)c1ccccc1F,–,inactive,inactive,inactive,inactive,inactive,inactive,inactive,–,–,–,–
CCCCCCCCCCC/C=C\C(C)(C)/C=C\CCCC(=O)O,inactive,inactive,inactive,inactive,inactive,inactive,inactive,inactive,–,–,–,–
CN1CCN(c2nc3cc(C(F)(F)F)ccc3n3cccc23)CC1,–,inactive,inactive,inactive,inactive,inactive,inactive,inactive,–,–,–,–
Oc1ccc(Cn2cc[nH]c2=S)cc1,–,inactive,inactive,inactive,inactive,inactive,inactive,inactive,–,–,–,–
COc1cc(N)c(Cl)cc1C(=O)OCCN1CCCCC1,inactive,inactive,inactive,inactive,inactive,inactive,inactive,inactive,–,–,–,–
Cc1nc(N=Nc2ccc(C(=O)O)cc2)c(COP(=O)(O)O)c(C=O)c1O,inactive,inactive,inactive,inactive,inactive,inactive,inactive,inactive,–,–,–,–
CN(C)C(N)=NCCC[C@H](N)C(=O)O,inactive,inactive,inactive,inactive,inactive,inactive,inactive,inactive,–,–,–,–
NC1(C(=O)O)CC1,inactive,inactive,inactive,inactive,inactive,inactive,inactive,inactive,–,–,–,–
CSC(=N)N,–,inactive,inactive,inactive,inactive,inactive,inactive,inactive,–,–,–,–
NC(=O)C(=O)O,–,inactive,inactive,inactive,inactive,inactive,inactive,inactive,–,–,–,–
N[C@@H](Cc1c[nH]c2ccccc12)C(=O)O,–,inactive,inactive,inactive,inactive,inactive,inactive,inactive,–,–,–,–
N#C/C(=C\c1ccc(O)c(O)c1)C(=O)c1ccc(O)c(O)c1,–,inactive,inactive,inactive,inactive,inactive,inactive,inactive,–,–,–,–
N.N.O=C(O)C1(C(=O)O)CCC1.[Pt],inactive,inactive,inactive,–,inactive,inactive,inactive,inactive,–,–,–,–
NC(N)=NC(N)=Nc1ccccc1,–,inactive,inactive,–,inactive,inactive,inactive,inactive,–,–,–,–
CC(N)(Cc1ccc(O)cc1)C(=O)O (stereo not given),–,–,–,inactive,inactive,inactive,inactive,inactive,–,–,–,–
O=c1[nH]c2cc([N+](=O)[O-])c([N+](=O)[O-])cc2[nH]c1=O,–,inactive,inactive,inactive,inactive,inactive,inactive,inactive,–,–,–,–
OCC1O[C@H]([S-])[C@H](O)[C@@H](O)[C@@H]1O.[Au+] (stereo not given in full),–,–,–,inactive,inactive,inactive,inactive,inactive,–,–,–,–
CN1CCc2cc(Cl)c(O)cc2[C@@H](c2ccccc2)C1,–,–,–,inactive,inactive,inactive,inactive,inactive,–,–,–,–
C[C@]12C=CC(=O)C=C1CC[C@@H]1C2=CC[C@]2(C)[C@@H](C(=O)CN3CCN(c4cc(N5CCCC5)nc(N5CCCC5)n4)CC3)CC[C@@H]12,–,–,–,inactive,inactive,inactive,inactive,inactive,inactive,inactive,–,–
CCN(CC)CCOC(=O)c1cc(Cl)c(N)cc1OC,inactive,inactive,inactive,–,inactive,inactive,inactive,inactive,–,–,–,–
CC(C)NC[C@H](O)COc1ccc(CC(N)=O)cc1,–,inactive,inactive,inactive,inactive,inactive,inactive,inactive,–,–,–,–
CN1CCc2cccc3c2C1Cc1ccc(O)c(O)c1-3 (stereo not given),–,–,–,–,inactive,inactive,inactive,inactive,–,–,2.94 µM (active),3.7 µM (active)
